Laboratory results: ChEMBL document CHEMBL4513216, “Probing the Open Global Health Chemical Diversity Library for Multistage-Active Starting Points for Next-Generation Antimalarials” (ACS Infect Dis, 2020)
Hit rate of the full screen: of about 69,000 compounds, about 8,600 (12%) showed an effect of 50% or more. This excerpt belongs to a sample that is enriched for strong results.

system: Plasmodium berghei; experiment: Screen against P. berghei liver stage (PbLuc), transformed with Luciferase, at 10uM; format: functional, HepG2; details: tested at 10 uM

Row | Compound | INHIBITION
1 | CCOCC1CN(C(=O)c2cccnc2)Cc2cnn(C)c21 (stereo not given) | -2.35%
2 | Cc1ccc(NC(=O)NC(C)(C)c2noc(C)n2)cc1 | 13.6%
3 | COc1cc(NCC(c2ccccn2)N(C)C)ncn1 (stereo not given) | 53.6%
4 | CCn1nc(C)c2nc(C(C)C)nc(N3CCN(C)CC3)c21 | -10.1%
5 | c1cncc(OCc2noc3c2CN(Cc2ccsc2)CC3)c1 | 56.1%
6 | COc1ccc(-c2ccoc2)cc1CNC1CCCC1 | 61.9%
7 | CCN(C(=O)Cn1cc(NC(=O)C(C)(C)C)cn1)c1ccccc1 | 7.65%
8 | N#CCC1CC(c2ccc(F)cc2)=NO1 (stereo not given) | 12.6%
9 | c1nc(N2CCOCC2)ncc1-c1cncn1CCCN1CCCCC1 | 26.585%
10 | Cc1cccc(COC[C@H]2CC[C@H]3[C@H](CCN3Cc3ccco3)O2)n1 | 68.4%
11 | COc1ccccc1C1CNCCN1C(C)=O (stereo not given) | 9.98%
12 | CC(CNS(C)(=O)=O)Oc1cccc(Cl)c1 (stereo not given) | 23.8%
13 | Cc1ccc(CN(CCCn2ccnc2)Cc2cnc(N(C)C)nc2)s1 | -16.5%
14 | Cn1ncc(N2CCC(CNC(=O)[C@@H](N)C3CCCCC3)CC2)cc1=O | 8.53%
15 | CCNc1cc2c(nn1)CCN(C(=O)c1cccc(CSC)c1)C2 | 37.3%
16 | C[C@H](N)C(=O)N1CCC(c2[nH]ncc2-c2ccccc2)CC1 | -15.65%
17 | COc1c(C(=O)NC(C)Cc2ccccc2Cl)c(C)nn1C (stereo not given) | 17.5%
18 | CN(C)C(=O)CCCS(=O)(=O)Cc1cc(Cl)c2c(c1)OCCO2 | 31.9%
19 | Cc1ccc(C)c(OCC(=O)NC2CCN(c3ccccn3)CC2)c1 | -43.2%
20 | CCc1cc(CNC(=O)c2cc(NC(=O)C(C)C)ccc2Cl)[nH]n1 | 21.2%
21 | CC(CC(=O)c1ccccc1)NC(=O)c1ccon1 (stereo not given) | 28.2%
22 | CN(C)S(=O)(=O)N1C[C@H]2CCC[C@@]2(COCc2cccnc2)C1 | -136%
23 | Cn1cc(CN2CCCC(CCc3ccc(F)cc3F)C2)cn1 (stereo not given) | 43%
24 | Cc1nc(CN(C)C2CCN(Cc3cccc4c3OCCO4)C2)no1 (stereo not given) | 29.4%

Row | Compound | INHIBITION
25 | Cc1cc(C)n(C2CCN(S(C)(=O)=O)CC2)n1 | -0.232%
26 | CCN1CC2(CC1=O)CN(C(=O)c1ccsc1)CCN(C(=O)N(C)C)C2 (stereo not given) | 56.1%
27 | Cc1cc(N(C)C)nc(C2COCCN2Cc2csc(C)n2)n1 (stereo not given) | 39.3%
28 | CN1CCC(N[C@@H]2CO[C@H](CNC(=O)Nc3ccccc3)[C@H]2O)CC1 | 60.1%
29 | COCCC(=O)N1Cc2ccccc2OC2(CCOCC2)C1 | 26.05%
30 | CC(C)N1CCCCC1c1cc(CO)[nH]n1 (stereo not given) | -8.24%
31 | N[C@@H]1CCC[C@@H](Oc2ccc(F)cc2Oc2ccccc2)[C@@H]1O | 54.4%
32 | CCS(=O)(=O)NCC(Cc1cccc(F)c1)N1CCNC1=O (stereo not given) | 23.1%
33 | Fc1ccc(CNC2CCN(CCc3ccncc3)CC2)cc1F | 21.5%
34 | CNC(=O)CCNC(=O)CCc1c(C)nc2cc(O)nn2c1C | 29.2%
35 | CSCCC(=O)N1CCCN(c2ccccc2C)CC1 | 34.1%
36 | Cn1cnnc1C1CCCN(C(=O)NCc2ccccn2)C1 (stereo not given) | 1.75%
37 | COc1ccccc1OCC(=O)NS(=O)(=O)c1ccc(Cl)s1 | 31.3%
38 | O=C(c1cnccn1)N1CC[C@H]2[C@@H]1CCC(=O)N2c1cccnc1 | 22.9%
39 | Cc1nc(N2CCCN(c3ncccn3)CC2)c2cnn(C)c2n1 | -9.29%
40 | CCc1cccc(N2CCC(NC(=O)C3CCC3)CC2)c1 | 64.7%
41 | COc1ccc2c(c1)OCC(Cc1ccc(N(C)C)nc1)C2 (stereo not given) | 14.9%
42 | CCOc1ncccc1CNC(=O)Nc1cc(C)nn1C | -19.6%
43 | CCn1cc(CN(C)S(=O)(=O)c2ccc(Cl)cc2)cn1 | -64.7%
44 | COc1cc(N2C[C@H]3CN(C(=O)c4cnccn4)C[C@H]3C2)ncn1 | -1.15%
45 | COc1ccc(C2CC(=O)Oc3cc(C)[nH]c(=O)c32)cc1O (stereo not given) | 15.4%
46 | O=C(NC[C@H]1OC[C@@H](NC2CCC(F)(F)CC2)[C@@H]1O)c1ccccc1 | 59.3%
47 | COc1cccc(NC(=O)c2cc3c([nH]c2=O)CCCC3=O)c1 | -37.6%
48 | COc1ncccc1CNCc1cnc(N2CCOCC2)nc1 | -65%

Row | Compound | INHIBITION
49 | O=C(c1cnc[nH]1)N1CCC(Oc2cccnc2)CC1 | 55.9%
50 | CCn1cc(NC(=O)c2cccc(CN3C[C@@H](C)O[C@@H](C)C3)c2)nn1 | 81.3%
51 | CC(C)N1C(=O)CN(CCCO)CC1(C)C | -23%
52 | CN(C)C(=O)CN1C[C@H]2CC[C@@H](C1)N(Cc1cccc(Cl)c1Cl)C2 | 61.8%
53 | Cc1cc(C)cc(CCC(=O)N(C)CCc2cn[nH]c2)c1 | -10.2%
54 | CC(C)Cc1noc(CN2CCC(NC(=O)c3cccs3)CC2)n1 | 53.5%
55 | Cc1cc(-c2cnc(N3CCSCC3)nc2-c2ccc(C)s2)on1 | 47.1%
56 | CNC(=O)COC1COC2(CCN(c3ncccn3)CC2)C1 (stereo not given) | 27.5%
57 | Nc1nc(N)c2c(n1)OC1(CCN(C(=O)CC3CCNCC3)CC1)C2 | -13.13%
58 | c1ccc(-c2nnc3sc(CCN4CCCC4)nn23)cc1 | 54.3%
59 | CCn1nc(C)cc1NC(=O)CCn1nc(C)c2ccccc21 | 20.9%
60 | O=C(c1cncs1)N1CCOC(c2cc(CCO)[nH]n2)C1 (stereo not given) | -4.5%
61 | COc1ccc(CC(=O)N2CCC3(CC2)CCN(CC(C)C)C3=O)cc1 | 35.8%
62 | COc1cccn(CC(=O)N2CCCC3(CCOCC3)C2)c1=O | 40.9%
63 | Cc1cccc(-c2noc(CN3CCC(c4ccn[nH]4)CC3)n2)c1 | -39.6%
64 | Cc1c[nH]nc1C1CCCCN1C(=O)CC1(O)CCCCC1 (stereo not given) | 24.8%
65 | CS(=O)(=O)NCCN(CCCO)C1CCc2ccccc21 (stereo not given) | 51.7%
66 | COc1ccc(CCC(=O)N2CCCCC2Cn2cccn2)cc1F (stereo not given) | -31.8%
67 | Cc1c(COC(C)C)cccc1NC(=O)N1CCC(N2CCCC2)C1 (stereo not given) | 36.3%
68 | Cc1nccn1C1CCCN(C(=O)c2ccnc(-n3ccnc3)c2)C1 (stereo not given) | 18.2%
69 | CCOCC1CN(c2ccncn2)Cc2cnn(CC)c21 (stereo not given) | 5.67%
70 | COCc1ncc(CN2CCC(Oc3ccccc3C)CC2)cn1 | 26.8%
